# Screen size: about 48,000 compounds; about 13,000 (27%) showed an effect of 50% or more. This is one part of the list.
# Tested on: Wolbachia pipientis
# Test: Anti-Wolbachia Cell-Based Screen
# Format: functional
# Parameters: scale not given: in the data most compounds retested in dose-response had high values
# Settings: 5 µM
row,Compound,Percent Effect [%]
1,CC1NC(=O)COC12CCN(C(=O)Cc1ccsc1)CC2 (stereo not drawn),-21.8
2,CC(C)c1noc(CN2CCC(C3CCCCCN3S(C)(=O)=O)CC2)n1.Cl (stereo not drawn),5.236
3,CCC(NC(=O)Nc1cc(F)c(OC)c(F)c1)c1noc(C)n1 (stereo not drawn),-7.836
4,COc1cccc(CCn2ccnc2-c2cn(C3CCNCC3)nn2)c1,111.7
5,CC(C)c1noc(CN2CCOCC2C)n1 (stereo not drawn),107.7
6,Cc1nc2sccn2c1CNc1ccc(C(=O)O)cc1,3.655
7,COc1cc(S(=O)(=O)N2C[C@@H](C)[C@@](C)(O)C2)c(C)cc1C,-12.13
8,CCN(C)c1ncnc2c1CCN(C(=O)N1CCOCC1)CC2,-3.195
9,CN(C(=O)c1cccc(NCC(=O)O)c1)C(C1CC1)C1CC1,109.4
10,COc1ccnc(N2CCN(C(=O)Cc3ccc(C#N)cc3)CC2)n1,1.226
11,COc1ccc(C)cc1C(C(=O)O)N1CCN(Cc2ccccn2)CC1 (stereo not drawn),-8.065
12,CCCS(=O)(=O)NCc1ncc(C)c(OC)c1C,21.89
13,O=C(NCCC1=CCCCC1)C1CCCN(c2ccc3nncn3n2)C1 (stereo not drawn),4.301
14,Cc1cccc(N2CC[C@H]3CO[C@H](CN(C)Cc4ccco4)[C@H]3C2)n1,108.5
15,COCCOc1cccc(C(=O)N2CCCC(n3ccnc3)C2)c1 (stereo not drawn),85.64
16,COc1ccc2c3c1CN(S(C)(=O)=O)CC3=CC(C)(C)CO2,106.6
17,COc1ccccc1N1CCN(C(=O)Cn2nc(C)c(C)c2C)C(C)C1 (stereo not drawn),5.362
18,CN(C)C(=O)c1nc2c(s1)CCCN2Cc1ccccc1,-4.503
19,CCC(C)N(Cc1c[nH]c(C)n1)Cc1ccccc1Cl (stereo not drawn),9.271
20,CC1=Nc2c(c(O)nn2C(C)C)C(c2cn(C)nc2C)S1 (stereo not drawn),105.3
21,CNC(=O)CN1CCC(NC(=O)CC(C)CCc2ccccc2)CC1 (stereo not drawn),1.042

row,Compound,Percent Effect [%]
1,COc1cc(C)nc(N2CCN(C(=O)CCn3cc(C)cn3)CC2)n1,-7.08
2,O=c1c2cnc(N3CCCC3)nc2ccn1-c1cccc(C(F)(F)F)c1,0.9271
3,CCS(=O)(=O)NCC1Cn2nnc(-c3ccccc3)c2CO1 (stereo not drawn),4.629
4,CCOc1cccc(C(=O)N2CCN(c3nccc(OC)n3)CC2)c1,-0.7298
5,O=C1[C@H]2CC[C@H](CN(S(=O)(=O)c3ccccc3)C2)N1Cc1cscn1,20.83
6,Cc1cc(N2CCN(Cc3ccc(-c4cc[nH]n4)o3)CC2)cc(C)n1,1.091
7,C[C@@H]1CN(S(C)(=O)=O)C[C@]12CCN(Cc1cccnc1)C2=O.O=C(O)C(F)(F)F,104.4
8,CN1CCN(S(=O)(=O)c2ncn(C)c2Cl)CC1,8.331
9,O=C(O)C(F)(F)F.O=C(O)C(F)(F)F.c1cc(CN2CCC3(CCOCC3COCC3CC3)CC2)ccn1 (stereo not drawn),-8.349
10,CCC(CO)NC(=O)Nc1ccc(OCC(F)(F)F)c(C)c1 (stereo not drawn),-12.14
11,Cc1nc(CN2CCC3(CC2)CC(=O)N(C)c2ccccc23)cs1.O=C(O)C(F)(F)F,-15.31
12,CN1C(=O)[C@H]2CC[C@@H]1CN(C(=O)Nc1ccccc1C(F)(F)F)C2,-23.74
13,Cc1oc(C(=O)O)cc1S(=O)(=O)Nc1ccc(Br)cc1Cl,96.02
14,CN(CC(C)(C)C)c1ccc(C(=O)NCCCc2ccccn2)cn1,-1.973
15,CC(C)(O)CN1CCN(C(=O)c2sccc2C2CC2)CC1,-8.363
16,COc1ccc2c(c1)OC1(CCN(Cc3ccc(C)cc3)CC1)CC2=O,104.7
17,Cc1noc(C[C@@H]2COC[C@H]3CN(S(C)(=O)=O)C[C@@H]23)n1,-1.05
18,Cc1c(C(=O)N2CC(O)C2)nnn1-c1cccc2cnccc12,-2.34
19,CNC(=O)Cc1noc(-c2cc3c(s2)CCC(C)(C)C3)n1,-4.639
20,CCN(Cc1cnn(C)c1)C(=O)c1ccccc1O,-0.8063
21,COc1ccc(C(=O)N2CCCC2c2ccco2)cc1OC (stereo not drawn),-0.7331

row,Compound,Percent Effect [%]
1,CCCc1c(C(=O)NC2CCCC2)nnn1-c1ccc(OC)cc1,0.3347
2,CC(C)c1noc(CCC(=O)NC(C)c2nnc3n2CCCCC3)n1 (stereo not drawn),-3.569
3,CN(C)c1ncc(NC(=O)N2CCC(CN3CCCC3)C2)cn1 (stereo not drawn),8.781
4,CC(C)COCC1CN(Cc2ccco2)Cc2ncn(C)c21 (stereo not drawn),120.7
5,Cc1cc(Cc2ccc(F)cc2)cc(C2CCCNC2)n1 (stereo not drawn),73.78
6,Cc1ccc(CNCc2ccc(N3CCC(CO)CC3)nc2)c(C)c1.Cl,6.349
7,O=C(c1ccc(Br)s1)N1CCN(Cc2ccc(OC(F)(F)F)cc2)CC1,-12.95
8,CN(C)S(=O)(=O)N1CCCC(C)(c2ncc(C(N)=O)s2)C1 (stereo not drawn),191.5
9,CCc1noc(C)c1-c1nc(Cc2cccs2)nn1C1CCN(C)CC1,-27.77
10,CNC(=O)[C@@]12CCO[C@@H]1CCN(S(=O)(=O)c1ccccc1F)C2,-14.92
11,Cc1ccc2cccc(C(=O)NCC3CCN(C(C)C)C3)c2n1 (stereo not drawn),-2.471
12,CN(C)CC(=O)N1CCOC2(CCCN(c3ncccc3F)C2)C1.O=C(O)C(F)(F)F.O=C(O)C(F)(F)F (stereo not drawn),6.33
13,Cc1nc(C2CCN(S(=O)(=O)c3ccc4c(c3)CCO4)CC2)n[nH]1,0.09354
14,O=C(O)C(F)(F)F.O=C(O)C(F)(F)F.c1cc2c(cc1CN1CC[C@H]3CO[C@H](CN4CCCC4)[C@H]3C1)OCO2,-12.98
15,CC(NC(N)=O)C(=O)NCc1cc(Br)ccc1F (stereo not drawn),3.265
16,CC(C)CC1COCCN1C(=O)Cc1cccs1 (stereo not drawn),-4.501
17,CC(C)NC(=O)N1CC[C@@H](N(C)C)[C@@H]1Cc1ccncc1.O=C(O)C(F)(F)F.O=C(O)C(F)(F)F,-7.431
18,CN(C)C(CNC(=O)NCc1cc[nH]n1)c1ccco1 (stereo not drawn),-4.793
19,Cc1c(C(=O)N2CCSCC2)sc2nc(C(F)(F)F)ccc12,-6
20,COCC(=O)N1CCC2(CC(=O)N(c3cccc(F)c3)C2)C1 (stereo not drawn),-16.31
21,Cc1c(C(=O)NCC(C)(C)S(C)(=O)=O)cccc1-c1ccccn1,90.41
